Experimental data published in PubChem BioAssay (NCATS).
Inconclusive results are not listed. Active and inactive are the calls of the source. The call rests on the fitted dose curve; in most records, active means well fitted curve in the direction sought with a large enough effect; inconclusive means small, poorly fitted or top-dose-only effect, or another doubt; inactive means no such curve, though single readings can be large; an effect the other way counts as inactive or inconclusive.

Columns and labels:
[1] = MultiTox-Fluor Cytotoxicity Assay - LYMP1-003 - Live Cells (AID 962);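 further: cells exposed to compound for 16 hours at 37 °C; cytotoxic hits lower the live-cell protease signal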
In short: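 LYMP1-003 lymphoblastoid cells, 2500/well in complete medium, treated 16 h at 37 C; live-cell protease cleavage of GF-AFC read by fluorescence (Ex/Em 405/510) after 60 min reagent; AC50 from Hill fits of concentration-response.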

[2] = Cell Viability - LYMP1-003 - Assay at 24 hr (AID 963)
In short: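 Human lymphoblastoid LYMP1-003 cells, 2500/well, treated 24 h at 37 C in complete medium. Viability read as intracellular ATP by CellTiter-Glo luminescence after 30 min at room temperature; AC50 from Hill-equation fits of qHTS concentration-response.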

[3] = Cell Viability - LYMP1-003 - Assay at 40 hr (AID 964); further: series mostly up to about 92 µM; nearly all actives have a fitted effect of over 60% in size
In short: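 LYMP1-003 human lymphoblastoid cells, 2500/well, preincubated 5 h at 37 C, then treated with compound for 40 h at 37 C. Intracellular ATP read by CellTiter-Glo luminescence after 30 min at room temperature; AC50 from Hill-equation fits.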

[4] = Cell Viability - LYMP2-003 (AID 965);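 further: cells exposed to compounds for 24 h before reading; nearly all actives have a fitted effect of over 50% in size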
In short: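 Human lymphoblastoid LYMP2-003 cells, 2500/well, exposed to compounds for 24 h at 37 C in complete medium. Viability read as intracellular ATP by CellTiter-Glo luminescence; AC50 from Hill-equation fits of qHTS concentration-response data.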

[5] = Cell Viability - LYMP2-004 (AID 966); further: nearly all actives have a fitted effect of over 65% in size
In short: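 Lymphoblastoid LYMP2-004 cells, 2500 per well, were preincubated for 5 hr and then treated with compound for 24 h at 37 C in complete medium. Viability was read as cellular ATP by CellTiter-Glo luminescence, and AC50 values were taken from Hill fits to concentration-response data.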

[6] = Cell Viability - LYMP2-005 (AID 967); further: series mostly up to about 92 µM
In short: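 Human lymphoblastoid LYMP2-005 cells, 2,500 per well in complete medium, rested 5 h at 37C then compound-treated 24 h at 37C. Intracellular ATP read by CellTiter-Glo luminescence after 30 min at room temperature; AC50 from Hill-equation fits of concentration-response data.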

[7] = Cell Viability - LYMP2-009 (AID 968); further: series mostly up to about 92 µM; nearly all actives have a fitted effect of over 55% in size
[8] = Cell Viability - LYMP2-011 (AID 969); further: nearly all actives have a fitted effect of over 60% in size
In short: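 2500 cells/well in complete medium, compound-treated 24 h at 37 C. Viability read as intracellular ATP by CellTiter-Glo luminescence after 30 min at room temperature. AC50 from Hill fits of qHTS concentration-response data.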

[9] = Cell Viability - LYMP2-013 (AID 970); further: series mostly up to about 92 µM; nearly all actives have a fitted effect of over 55% in size
In short: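 Human lymphoblastoid LYMP2-013 cells, 2500/well, treated 24 h at 37 C in complete medium; viability as intracellular ATP by CellTiter-Glo luminescence after 30 min. AC50 from Hill fits of qHTS concentration-response.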

[10] = Cell Viability - LYMP2-015 (AID 971); further: nearly all actives have a fitted effect of over 55% in size
In short: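 LYMP2-015 human lymphoblastoid cells (2500/well) in complete medium, compound-treated 24 h at 37 C; viability read as cellular ATP by CellTiter-Glo luminescence after 30 min at room temperature. AC50 from Hill-equation fits of qHTS concentration-response data.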

[11] = Cell Viability - LYMP2-017 (AID 972); further: series mostly up to about 92 µM; nearly all actives have a fitted effect of over 55% in size
In short: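 LYMP2-017 human lymphoblastoid cells (2500/well) settled 5 hr at 37 C, then exposed to compound 24 hr at 37 C in complete medium. Viability taken as intracellular ATP by CellTiter-Glo luminescence after 30 min at RT; AC50 from Hill fits.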

[12] = Cell Viability - LYMP2-019 (AID 973); further: nearly all actives have a fitted effect of over 55% in size
In short: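 Human lymphoblastoid LYMP2-019 cells (2500/well) preincubated 5 h at 37 C, then treated 24 h at 37 C in complete medium. Viability by CellTiter-Glo ATP luminescence after 30 min at room temperature; AC50 from Hill fits.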

[13] = Cell Viability - LYMP2-021 (AID 974)
In short: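 Human lymphoblastoid LYMP2-021 cells, 2500/well in complete medium, treated 24 hours at 37 C. Intracellular ATP by CellTiter-Glo luminescence (30 min, RT); AC50 from Hill fits of concentration-response.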

[14] = Cell Viability - LYMP2-023 (AID 975)
In short: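 LYMP2-023 human lymphoblastoid cells, 2500/well, preincubated 5 hr at 37 C, then compound-treated 24 hr at 37 C in complete medium. CellTiter-Glo luminescence (ATP) after 30 min at room temperature; AC50 from Hill-equation fits; tetraoctylammonium bromide positive control.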

[15] = Cell Viability - LYMP2-025 (AID 976); further: series mostly up to about 92 µM
In short: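 Human lymphoblastoid LYMP2-025 cells, 2500/well, exposed 24 h at 37 C in complete medium in 1536-well qHTS. Viability as cellular ATP by CellTiter-Glo luminescence; AC50 from Hill fits of concentration-response data.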

[16] = Cell Viability - LYMP2-002 (AID 977);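 further: series mostly up to about 92 µM; compound exposure lasted 24 h at 37 °C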
In short: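 Cytotoxicity is scored as concentration-dependent loss of cellular ATP in a human lymphoblastoid line after 24 hr compound treatment at 37 C. AC50 is obtained by modelling concentration-response data with the Hill equation.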

[17] = Cell Viability - LYMP2-006 (AID 978); further: series mostly up to about 92 µM; nearly all actives have a fitted effect of over 60% in size
In short: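 Human lymphoblastoid cells (LYMP2-006), 2500/well in complete medium, were treated with compound for 24 hr at 37 C. Cellular ATP was read by CellTiter-Glo luminescence after 30 min, and AC50 values came from Hill-equation fits of concentration-response data.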

[18] = Cell Viability - LYMP2-007 (AID 979);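 further: cells exposed to compound for 24 h before reading; nearly all actives have a fitted effect of over 60% in size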
In short: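 Human lymphoblastoid LYMP2-007 cells (2500/well) preincubated 5 h at 37 C, then treated 24 h at 37 C in complete medium. Viability by CellTiter-Glo ATP luminescence after 30 min at room temperature; AC50 from Hill fits.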

[19] = Cell Viability - LYMP2-008 (AID 980); further: nearly all actives have a fitted effect of over 60% in size
In short: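 LYMP2-008 lymphoblastoid cells (2500/well) plated 5 h, then treated 24 h at 37 C in complete medium. Viability read as intracellular ATP by CellTiter-Glo luminescence after 30 min at room temperature; AC50 from Hill fits.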

[20] = Cell Viability - LYMP2-010 (AID 981); further: nearly all actives have a fitted effect of over 55% in size
In short: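 Human lymphoblastoid LYMP2-010 cells (2500/well) treated 24 h at 37 C in complete medium; viability read as intracellular ATP by CellTiter-Glo luminescence. AC50 from Hill fits of concentration-response data; tetraoctylammonium bromide positive control.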

Measured: outcome

CN(C)CCOC(c1ccccc1)c1ccccc1 (tested in a mixture with another compound)
inactive: [1] | [2] | [3] | [4] | [5] | [6] | [7] | [8] | [9] | [10] | [11] | [12] | [13] | [14] | [15] | [16] | [17] | [18] | [19] | [20]
